We go through 56 molecules from PubChem BioAssay AID743279 (National Center for Advancing Translational Sciences (NCATS), 2014).

SMILES strings stand for the structures. In all, about 360,000 compounds went through this assay and about 17,000 (4.7%) were called active. Not shown: some 5% with an inconclusive outcome. No stated cut-off is given here; in the data, active means activity change below about -50%; inconclusive means mostly about -30% to -49%; inactive means weaker than that. Many of the other results were omitted from the sample, so actives are more common in it than they were.
On the % scale 0 is the no-effect control and ±100 the full control effect.

This assay can be described thus: qHTS for Inhibitors of Inflammasome Signaling: IL-1-beta AlphaLISA Primary Screen. Conditions: THP-1 LPS/ATP IL-1B secretion, 16 h; at 57.5 µM, active compounds read low. Put shortly:
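THP-1 cells pretreated 1 hr with compounds (up to 57.5 uM final), then stimulated with LPS (250 ng/mL final) plus ATP (1.25 mM final); secreted IL-1B measured by AlphaLISA after 16 hr, decreased signal indicating inhibition.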
In the case of `CC1C(=O)Nc2ccccc2N1C(=O)c1ccc(F)cc1F` (stereo unspecified), the activity change was 10.1% (inactive). Under `CN(Cc1ccccc1)C(=O)COc1ccccc1` stands -10.6% (inactive).

`c1ccc(C2c3[nH]c4ccccc4c3CCN2Cc2cccn2-c2cccnc2)nc1` (stereo unspecified): the activity change was 47.2% (inactive). In the case of `CCCNC(=O)C1(C)CCN1C(=O)C1(c2ccccc2)CC1` (stereo unspecified) it was 0% (inactive); in that of `CCCc1c(C)nc2scc(-c3ccc(Cl)cc3)n2c1=O`, 26.4% (inactive); in that of `CC1=C(C(=O)Nc2cccc(C(=O)NCC(C)c3ccccc3)c2)SCCO1` (stereo unspecified), 24.1% (inactive).

For the molecule `CC1(c2cccc(Br)c2)NC(=O)N(CC(=O)NCCC2=CCCCC2)C1=O` (stereo unspecified), the activity change was 1.79% (inactive).

With `COc1ccc(/C=C2\SC(=S)N(CCC(=O)N3CCOCC3)C2=O)cc1OC`, the activity change is -10.5% (inactive). For the molecule `CCOC(=O)/C(C#N)=C/c1cn(CCC(=O)O)nc1-c1ccc(Br)cc1`, the activity change was 0% (inactive). Under `CC(C)(C(=O)N1CCC1(C)C(=O)NS(=O)(=O)c1ccc(Br)cc1)c1ccccc1` (stereo unspecified) stands 17% (inactive); under `COC(=O)c1ccc(NC(=O)c2ccccc2NS(=O)(=O)c2ccccc2)cc1`, -61.7% (active).

In the case of `Cc1nc2ccc(N)nc2nc1C`, the activity change is 10.3% (inactive). Turning to `NC(=O)CSc1nnc(-c2cccc(S(=O)(=O)N3CCOCC3)c2)o1`, the activity change was -7.22% (inactive). `O=C(Nc1c(Br)cc2c(c1Br)Cc1cc([N+](=O)[O-])ccc1-2)C(Cl)Cl`: the activity change is 39% (inactive). Consider `CCCCOc1ccc(NC(=O)CSCC(=O)OCC)cc1`, for which the activity change was -3.32% (inactive). For `Cc1cccc(NC(=S)NC23CN4CN(CN(C4)C2)C3)c1`, the activity change was -14.8% (inactive). In the case of `COc1ccc(C)cc1N(C(=O)Cn1nnc(-c2ccc(C)o2)n1)C(C(=O)NC1CCCC1)c1ccncc1` (stereo unspecified) it was 7.77% (inactive). As to `CCOc1c2ccc(C(=O)NCc3ccc4c(c3)OCO4)cc2nn1C`, the activity change is -4.17% (inactive). In the case of `O=C(NC1CCCCC1)C1CCC(CNS(=O)(=O)c2ccccc2)CC1` (stereo unspecified), the activity change was -6.12% (inactive).

Regarding `COc1ccc([C@H]2N[C@]3(CCCN(Cc4ccco4)C3=O)[C@H]3C(=O)N(C)C(=O)[C@@H]23)cc1`, the activity change was -4.35% (inactive). Consider `O=C(C1=C[C@H](c2coc3ccccc3c2=O)C[C@H](OCc2ccc(CO)cc2)O1)N1CCOCC1`, for which the activity change is -3.08% (inactive). Take `C=CCC[C@H](Cc1ccc(F)cc1)C(=O)OC[C@@H](NC(=O)[C@@H](CC=C)CC(=O)N[C@H](CO)Cc1ccccc1)C(C)(C)C`: the activity change is -29.4% (inactive). On to `CC(=O)Nc1ccc(NC(=O)C(C)OC(=O)c2ccccc2C(=O)c2ccc(Cl)c([N+](=O)[O-])c2)cc1` (stereo unspecified), for which the activity change is -108% (active).

As to `CSCCC(NC(=O)c1ccccc1)C(=O)N1CCCCCCC1` (stereo unspecified), the activity change is -20.8% (inactive). Under `Cc1cccc2cc(CN(Cc3cccs3)C(c3nnnn3C3CCCC3)C(C)C)c(=O)[nH]c12` (stereo unspecified) stands 0% (inactive); under `CC(OC(=O)CNC(=O)c1ccc(Cl)c([N+](=O)[O-])c1)C(=O)NCc1ccco1` (stereo unspecified), -52.2% (active); under `Cc1ccc(S(=O)(=O)c2c[nH]c3ccc(Cl)cc3c2=O)cc1`, -2.27% (inactive).

Consider `CN(C)CCNC(=O)c1ccc(-c2cn3c(-c4ccc(Oc5ccccc5)cc4)cnc3cn2)cc1`, for which the activity change is -66.3% (active).

As for `COC(=O)[C@H](Cc1ccccc1)NC(=O)Nc1ccc(S(N)(=O)=O)cc1`, the activity change was 9.1% (inactive). For `Cc1noc(C)c1S(=O)(=O)N(C)C[C@H]1Oc2c(NC(=O)Nc3ccc4c(c3)OCO4)cccc2C(=O)N([C@H](C)CO)C[C@@H]1C`, the activity change is 5.23% (inactive).

For `Cc1cc(OCC(=O)Nc2nccs2)c2c(C)c(C)c(=O)oc2c1`, the activity change was 6.37% (inactive). Turning to `CC(=O)Nc1ccc(-c2csc(NC(=O)Nc3ccccc3)n2)cc1`, the activity change is -57.5% (active).

As to `O=C(C[C@H]1CC[C@@H](NC(=O)c2ccncc2)[C@@H](CO)O1)NCC1CC1`, the activity change is 0.19% (inactive). For `CC(CO)NCC12CC3CC(CC(C3)C1)C2` (stereo unspecified), the activity change was 4.35% (inactive). For `Cc1ccc(N2CCN(c3ccc([N+](=O)[O-])cn3)CC2)c(C)c1`, the activity change is -8.34% (inactive). In the case of `C[C@@H]1CN([C@@H](C)CO)C(=O)c2cc(Br)cnc2O[C@@H]1CN(C)C(=O)C1CCCCC1`, the activity change is -1.93% (inactive).

As for `COc1ccc2nc(N3CCN(C(=O)c4ccc([N+](=O)[O-])o4)CC3)sc2c1`, the activity change was -88% (active). On to `COC(C)(C)[C@]12CC(O)(C(C)C)ON1[C@H]1CCCCC1N2O` (stereo partly specified), for which the activity change was 8.62% (inactive).

For the molecule `Cc1[nH]c2ccccc2c1C(=O)c1cc([C@H](NC(=O)OC(C)(C)C)C(C)C)sc1N`, the activity change is -6.92% (inactive). `Cc1nc(-c2ccccc2)sc1C(=O)/C=C/c1ccccc1`: the activity change is -84.3% (active). With `COc1ccc(C(O)c2nc(-c3ccc(OC)nc3)cs2)cc1` (stereo unspecified), the activity change is 36.7% (inactive).

On to `O=C(c1ccc2c(c1)C(=O)N(c1ccc(Cl)cc1)C2=O)N1CCN(c2ccccn2)CC1`, for which the activity change is 15.8% (inactive). Take `CC1CCN(C2=NC(=O)/C(=C/c3ccc(O)cc3)S2)CC1`: the activity change is -16.5% (inactive). In the case of `CSc1ncnc2c1ncn2CCCNCc1cccs1`, the activity change was 19.3% (inactive).

Consider `CN(C)CCCN1C(=O)CSC1c1ccc([N+](=O)[O-])cc1` (stereo unspecified), for which the activity change is 36.5% (inactive). As to `CCN(CC(=O)NC1CCS(=O)(=O)C1)c1nc(-c2cccnc2)nc2ccccc12` (stereo unspecified), the activity change was -2.86% (inactive). Under `O=C(Cn1cc(C(F)(F)F)ccc1=O)Nc1ccc2c(c1)OCCO2` stands -6.35% (inactive); under `CC(C)c1cc(C(N)=O)c(NC(=O)c2cccc(COc3ccc(Br)cc3)c2)s1`, -75.7% (active). With `Cc1ccc(C(=O)NNC(=O)OC(C)(C)C)c(Cl)c1`, the activity change was -7.82% (inactive).

For the molecule `CC(C)C1CC2=C(C(=O)OC(C)(C)O2)C(c2ccc(F)cc2)O1` (stereo unspecified), the activity change is 43.5% (inactive). Under `COc1ccc(S(=O)(=O)NC(=O)C2(C)CCN2C(=O)COc2ccc(Cl)cc2)cc1` (stereo unspecified) stands 21% (inactive); under `Cc1ccc(/C=C2\CCn3c2nc2cc(C(=O)O)ccc2c3=O)c(C)c1`, 12.5% (inactive).

On to `O=C(CCN1C(=O)c2ccccc2C1=O)NCCN1CCOCC1`, for which the activity change was -5.01% (inactive). Take `O=C(NC(Nc1nc2ccc([N+](=O)[O-])cc2s1)(C(F)(F)F)C(F)(F)F)c1ccccc1`: the activity change is -105% (active). In the case of `CCCCOCCCNC(=O)C[C@@H]1C[C@@]2(C(=O)OCC)CCCC=C2N(CCC2=CCCCC2)C1=O` it was -27.8% (inactive); in that of `CC(=O)c1cc(CN2CCC(n3nccc3NC(=O)c3ccccc3Cl)CC2)cs1`, -15.4% (inactive).
